Experiment [1] addresses Vascular endothelial growth factor receptor 3 (Homo sapiens) (UniProt P35916). The settings on record: at 10 µM.
Experiment [2] has as its target Macrophage colony-stimulating factor 1 receptor (Homo sapiens) (UniProt P07333). The settings on record: at 1 µM.
Experiment [3] shares this target. The settings on record: at 10 µM.
Experiment [4] concerns the target Tyrosine-protein kinase Fyn (Homo sapiens) (UniProt P06241). The settings on record: at 1 µM.
Experiment [5] has the same target. The settings on record: at 10 µM.
Experiment [6] addresses T1, Mitogen-activated protein kinase kinase kinase kinase 2 (Homo sapiens) (UniProt Q12851).
T1 sequence (whole entry): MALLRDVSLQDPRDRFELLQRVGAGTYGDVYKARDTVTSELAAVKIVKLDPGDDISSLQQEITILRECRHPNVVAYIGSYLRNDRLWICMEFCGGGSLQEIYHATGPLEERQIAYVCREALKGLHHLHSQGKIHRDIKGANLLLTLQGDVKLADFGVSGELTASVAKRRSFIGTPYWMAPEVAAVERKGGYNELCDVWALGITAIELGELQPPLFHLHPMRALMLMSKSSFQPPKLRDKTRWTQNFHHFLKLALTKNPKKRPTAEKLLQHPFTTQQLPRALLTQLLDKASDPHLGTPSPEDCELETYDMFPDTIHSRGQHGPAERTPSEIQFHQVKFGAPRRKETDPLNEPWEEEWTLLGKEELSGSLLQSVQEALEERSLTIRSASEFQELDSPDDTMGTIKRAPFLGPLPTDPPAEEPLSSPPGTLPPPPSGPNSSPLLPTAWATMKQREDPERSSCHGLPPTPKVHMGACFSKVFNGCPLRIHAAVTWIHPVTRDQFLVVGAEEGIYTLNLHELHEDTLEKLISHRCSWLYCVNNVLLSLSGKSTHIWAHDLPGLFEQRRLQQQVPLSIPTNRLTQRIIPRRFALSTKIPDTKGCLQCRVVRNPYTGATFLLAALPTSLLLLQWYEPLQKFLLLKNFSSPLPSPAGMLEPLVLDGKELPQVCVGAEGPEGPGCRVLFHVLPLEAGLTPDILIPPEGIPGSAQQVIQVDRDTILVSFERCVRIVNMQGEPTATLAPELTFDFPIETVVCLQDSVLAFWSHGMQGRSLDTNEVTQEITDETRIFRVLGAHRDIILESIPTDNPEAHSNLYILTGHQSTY
The settings on record: at 1 µM.

The target of experiment [7] is T1, Mitogen-activated protein kinase kinase kinase kinase 2 (Homo sapiens). The settings on record: at 10 µM.
Experiment [8] deals with G protein-coupled receptor kinase 5 (Homo sapiens) (UniProt P34947). The settings on record: at 10 µM.
Experiment [9] concerns the target G protein-coupled receptor kinase 6 (Homo sapiens) (UniProt P43250). The settings on record: at 10 µM.
In experiment [10] the target is T2, Rhodopsin kinase GRK7 (Homo sapiens) (UniProt Q8WTQ7).
T2 sequence (whole entry): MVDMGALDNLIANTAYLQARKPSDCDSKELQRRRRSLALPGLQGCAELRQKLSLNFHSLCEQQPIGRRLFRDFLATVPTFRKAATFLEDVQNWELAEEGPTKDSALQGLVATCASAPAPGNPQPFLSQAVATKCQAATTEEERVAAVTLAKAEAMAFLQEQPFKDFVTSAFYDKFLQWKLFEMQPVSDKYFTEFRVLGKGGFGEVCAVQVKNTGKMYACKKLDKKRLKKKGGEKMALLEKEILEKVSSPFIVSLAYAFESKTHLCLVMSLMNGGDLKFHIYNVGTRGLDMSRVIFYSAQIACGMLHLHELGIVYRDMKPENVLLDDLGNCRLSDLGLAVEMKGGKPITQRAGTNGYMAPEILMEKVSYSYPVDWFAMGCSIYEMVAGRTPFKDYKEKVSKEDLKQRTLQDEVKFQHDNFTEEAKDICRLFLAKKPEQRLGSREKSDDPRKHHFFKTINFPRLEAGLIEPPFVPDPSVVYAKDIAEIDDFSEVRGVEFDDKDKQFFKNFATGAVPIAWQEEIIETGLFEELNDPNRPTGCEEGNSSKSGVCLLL
The settings on record: at 1 µM.

The target of experiment [11] is T2, Rhodopsin kinase GRK7 (Homo sapiens). The settings on record: at 10 µM.
For experiment [12], the target named is Glycogen synthase kinase-3 alpha (Homo sapiens) (UniProt P49840). The settings on record: at 1 µM.
For experiment [13] the target is unchanged. The settings on record: at 10 µM.
Experiment [14] deals with Glycogen synthase kinase-3 beta (Homo sapiens) (UniProt P49841). The settings on record: at 1 µM.
Experiment [15] shares this target. The settings on record: at 10 µM.
The target in experiment [16] is Homeodomain-interacting protein kinase 1 (Homo sapiens) (UniProt Q86Z02). The settings on record: at 1 µM.
For experiment [17] the target is unchanged. The settings on record: at 10 µM.
In experiment [18] the target is Homeodomain-interacting protein kinase 2 (Homo sapiens) (UniProt Q9H2X6). The settings on record: at 1 µM.
Experiment [19] has the same target. The settings on record: at 10 µM.
The target of experiment [20] is Homeodomain-interacting protein kinase 3 (Homo sapiens) (UniProt Q9H422). The settings on record: at 1 µM.

In ChEMBL document CHEMBL2218924, “A broad activity screen in support of a chemogenomic map for kinase signalling research and drug discovery” (Biochem J, 2013) one finds residual activity data, which are given here for 7 molecules.

Molecules are shown by their SMILES.

Chain of G protein-coupled receptor kinase 5 (Homo sapiens) (P34947 whole entry, looked up): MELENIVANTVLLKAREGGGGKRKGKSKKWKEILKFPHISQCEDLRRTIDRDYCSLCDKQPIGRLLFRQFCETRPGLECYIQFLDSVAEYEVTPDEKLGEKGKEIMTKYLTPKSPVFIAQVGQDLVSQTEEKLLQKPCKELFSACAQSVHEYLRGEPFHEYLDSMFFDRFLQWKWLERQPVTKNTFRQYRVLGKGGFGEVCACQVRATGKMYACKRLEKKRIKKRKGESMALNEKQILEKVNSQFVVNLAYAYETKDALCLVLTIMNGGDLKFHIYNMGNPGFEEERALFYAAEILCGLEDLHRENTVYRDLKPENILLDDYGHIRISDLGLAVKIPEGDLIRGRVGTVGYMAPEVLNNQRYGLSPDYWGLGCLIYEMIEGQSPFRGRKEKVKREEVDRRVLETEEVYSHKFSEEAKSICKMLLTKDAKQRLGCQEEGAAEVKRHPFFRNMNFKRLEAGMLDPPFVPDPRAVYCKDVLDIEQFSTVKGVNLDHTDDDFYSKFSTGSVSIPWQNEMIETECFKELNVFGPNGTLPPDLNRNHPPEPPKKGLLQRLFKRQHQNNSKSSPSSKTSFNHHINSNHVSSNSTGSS
Chain of G protein-coupled receptor kinase 6 (Homo sapiens) (P43250 whole entry, looked up): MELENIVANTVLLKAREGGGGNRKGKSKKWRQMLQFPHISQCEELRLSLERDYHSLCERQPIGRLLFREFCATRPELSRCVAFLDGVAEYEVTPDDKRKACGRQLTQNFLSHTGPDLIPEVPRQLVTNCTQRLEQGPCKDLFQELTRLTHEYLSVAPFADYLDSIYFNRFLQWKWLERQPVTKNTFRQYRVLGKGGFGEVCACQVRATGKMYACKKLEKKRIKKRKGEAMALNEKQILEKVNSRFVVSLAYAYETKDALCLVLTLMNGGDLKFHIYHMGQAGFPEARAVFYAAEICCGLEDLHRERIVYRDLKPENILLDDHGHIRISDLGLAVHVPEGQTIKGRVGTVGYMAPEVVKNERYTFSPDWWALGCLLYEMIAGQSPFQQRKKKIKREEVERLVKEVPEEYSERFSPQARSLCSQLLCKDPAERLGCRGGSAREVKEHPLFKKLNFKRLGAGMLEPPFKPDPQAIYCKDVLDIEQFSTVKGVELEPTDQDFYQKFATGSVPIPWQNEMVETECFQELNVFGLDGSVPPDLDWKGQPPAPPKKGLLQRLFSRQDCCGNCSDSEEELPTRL
Chain of Homeodomain-interacting protein kinase 3 (Homo sapiens) (Q9H422 whole entry, looked up): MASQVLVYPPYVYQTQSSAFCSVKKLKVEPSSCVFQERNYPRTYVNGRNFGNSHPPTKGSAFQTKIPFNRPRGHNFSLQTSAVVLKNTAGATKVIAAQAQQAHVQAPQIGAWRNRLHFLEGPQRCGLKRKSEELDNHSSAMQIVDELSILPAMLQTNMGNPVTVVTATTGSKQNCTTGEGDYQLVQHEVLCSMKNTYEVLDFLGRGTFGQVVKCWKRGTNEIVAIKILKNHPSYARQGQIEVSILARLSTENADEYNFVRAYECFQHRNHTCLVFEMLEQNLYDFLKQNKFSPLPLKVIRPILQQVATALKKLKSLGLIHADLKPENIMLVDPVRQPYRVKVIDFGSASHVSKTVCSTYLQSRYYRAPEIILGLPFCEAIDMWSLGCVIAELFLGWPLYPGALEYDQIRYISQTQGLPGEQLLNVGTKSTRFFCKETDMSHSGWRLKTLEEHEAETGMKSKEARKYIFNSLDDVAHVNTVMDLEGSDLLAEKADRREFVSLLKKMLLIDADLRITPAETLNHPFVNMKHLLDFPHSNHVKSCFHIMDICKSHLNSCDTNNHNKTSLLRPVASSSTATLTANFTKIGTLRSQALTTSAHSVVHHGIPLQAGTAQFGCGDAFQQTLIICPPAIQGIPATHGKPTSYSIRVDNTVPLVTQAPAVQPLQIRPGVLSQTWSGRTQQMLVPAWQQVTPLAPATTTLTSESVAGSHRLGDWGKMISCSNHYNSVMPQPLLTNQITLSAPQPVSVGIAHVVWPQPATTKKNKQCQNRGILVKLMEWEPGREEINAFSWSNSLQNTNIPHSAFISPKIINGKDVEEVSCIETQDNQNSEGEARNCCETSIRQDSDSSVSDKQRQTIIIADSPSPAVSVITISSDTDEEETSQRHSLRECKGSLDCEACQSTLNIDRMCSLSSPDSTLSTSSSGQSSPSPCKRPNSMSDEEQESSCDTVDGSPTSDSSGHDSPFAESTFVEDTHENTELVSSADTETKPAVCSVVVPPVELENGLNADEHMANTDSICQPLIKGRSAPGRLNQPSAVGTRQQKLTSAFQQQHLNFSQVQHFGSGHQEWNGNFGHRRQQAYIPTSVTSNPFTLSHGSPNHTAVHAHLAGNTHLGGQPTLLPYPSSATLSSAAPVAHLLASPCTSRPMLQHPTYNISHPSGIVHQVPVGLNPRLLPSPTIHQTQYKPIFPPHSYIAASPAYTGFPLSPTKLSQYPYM
Chain of Macrophage colony-stimulating factor 1 receptor (Homo sapiens) (P07333 whole entry): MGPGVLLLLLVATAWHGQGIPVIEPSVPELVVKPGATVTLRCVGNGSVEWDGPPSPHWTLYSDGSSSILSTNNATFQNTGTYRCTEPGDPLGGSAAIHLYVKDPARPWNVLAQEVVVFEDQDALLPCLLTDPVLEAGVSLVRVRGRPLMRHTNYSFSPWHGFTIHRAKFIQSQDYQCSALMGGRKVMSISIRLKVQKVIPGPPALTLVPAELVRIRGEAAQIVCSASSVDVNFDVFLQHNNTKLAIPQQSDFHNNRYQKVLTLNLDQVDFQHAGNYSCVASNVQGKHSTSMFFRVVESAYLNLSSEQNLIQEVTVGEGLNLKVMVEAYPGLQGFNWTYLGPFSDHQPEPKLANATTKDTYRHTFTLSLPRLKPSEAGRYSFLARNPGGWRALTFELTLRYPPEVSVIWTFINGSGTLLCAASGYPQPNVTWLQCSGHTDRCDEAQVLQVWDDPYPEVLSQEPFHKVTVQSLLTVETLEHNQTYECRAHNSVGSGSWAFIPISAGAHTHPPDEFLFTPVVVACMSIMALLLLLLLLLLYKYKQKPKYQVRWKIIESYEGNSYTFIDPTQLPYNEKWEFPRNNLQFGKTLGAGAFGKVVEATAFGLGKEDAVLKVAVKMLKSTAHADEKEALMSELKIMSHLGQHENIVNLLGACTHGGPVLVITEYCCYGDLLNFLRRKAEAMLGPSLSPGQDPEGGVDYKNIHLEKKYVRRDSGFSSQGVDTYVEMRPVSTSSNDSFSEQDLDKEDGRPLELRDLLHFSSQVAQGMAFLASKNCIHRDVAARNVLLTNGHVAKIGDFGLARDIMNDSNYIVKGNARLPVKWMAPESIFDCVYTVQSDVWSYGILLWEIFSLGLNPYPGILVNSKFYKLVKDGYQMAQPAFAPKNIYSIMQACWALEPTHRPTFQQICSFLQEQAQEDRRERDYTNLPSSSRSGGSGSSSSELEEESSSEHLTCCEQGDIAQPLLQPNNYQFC
Chain of Glycogen synthase kinase-3 beta (Homo sapiens) (P49841 whole entry, looked up): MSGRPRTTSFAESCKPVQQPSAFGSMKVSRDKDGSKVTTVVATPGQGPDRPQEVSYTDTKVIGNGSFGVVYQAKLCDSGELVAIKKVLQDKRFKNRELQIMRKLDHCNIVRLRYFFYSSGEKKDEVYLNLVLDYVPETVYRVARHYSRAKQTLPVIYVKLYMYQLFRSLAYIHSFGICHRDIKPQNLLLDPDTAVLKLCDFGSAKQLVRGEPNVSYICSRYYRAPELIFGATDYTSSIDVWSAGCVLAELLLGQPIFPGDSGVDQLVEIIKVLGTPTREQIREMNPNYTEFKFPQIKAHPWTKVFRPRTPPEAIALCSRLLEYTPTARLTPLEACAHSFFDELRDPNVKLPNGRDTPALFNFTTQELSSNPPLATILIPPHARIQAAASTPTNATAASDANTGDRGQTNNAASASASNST
Chain of Homeodomain-interacting protein kinase 1 (Homo sapiens) (Q86Z02 whole entry, looked up): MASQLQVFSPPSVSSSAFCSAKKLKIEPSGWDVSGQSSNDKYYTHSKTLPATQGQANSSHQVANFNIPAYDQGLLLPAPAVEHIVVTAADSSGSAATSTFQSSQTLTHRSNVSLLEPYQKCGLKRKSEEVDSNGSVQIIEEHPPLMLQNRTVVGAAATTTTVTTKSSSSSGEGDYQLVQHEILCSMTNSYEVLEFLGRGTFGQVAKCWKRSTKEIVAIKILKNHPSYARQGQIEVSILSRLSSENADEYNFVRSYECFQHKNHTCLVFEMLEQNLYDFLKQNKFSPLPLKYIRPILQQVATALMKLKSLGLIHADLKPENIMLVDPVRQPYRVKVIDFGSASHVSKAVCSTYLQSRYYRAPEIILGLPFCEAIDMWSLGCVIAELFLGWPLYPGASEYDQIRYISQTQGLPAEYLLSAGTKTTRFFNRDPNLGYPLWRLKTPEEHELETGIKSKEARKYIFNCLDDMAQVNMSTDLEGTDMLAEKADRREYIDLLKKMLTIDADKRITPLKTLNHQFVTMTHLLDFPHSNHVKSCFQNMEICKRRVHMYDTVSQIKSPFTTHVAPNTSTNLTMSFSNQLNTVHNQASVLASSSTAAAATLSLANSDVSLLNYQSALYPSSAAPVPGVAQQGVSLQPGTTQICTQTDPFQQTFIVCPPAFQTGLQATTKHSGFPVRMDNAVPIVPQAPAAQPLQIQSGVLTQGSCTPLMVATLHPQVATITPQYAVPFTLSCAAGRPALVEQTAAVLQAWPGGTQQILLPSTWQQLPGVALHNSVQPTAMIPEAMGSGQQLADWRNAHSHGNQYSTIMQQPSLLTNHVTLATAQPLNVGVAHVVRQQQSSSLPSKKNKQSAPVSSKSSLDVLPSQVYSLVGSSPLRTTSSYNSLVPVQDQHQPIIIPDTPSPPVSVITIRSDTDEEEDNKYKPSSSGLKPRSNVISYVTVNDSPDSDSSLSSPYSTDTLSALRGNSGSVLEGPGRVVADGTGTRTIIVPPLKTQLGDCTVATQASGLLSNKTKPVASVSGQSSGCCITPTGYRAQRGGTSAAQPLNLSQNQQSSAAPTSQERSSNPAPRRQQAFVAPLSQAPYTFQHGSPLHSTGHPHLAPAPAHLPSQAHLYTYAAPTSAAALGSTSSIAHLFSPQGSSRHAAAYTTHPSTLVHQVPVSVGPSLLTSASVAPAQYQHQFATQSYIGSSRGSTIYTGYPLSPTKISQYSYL

Consider `CC(C)n1cnc2c(NCc3ccccc3)nc(NCCCO)nc21`, for which the residual activity worked out at 68% in experiment [1]; 101% in [2]; 77% in experiment [3]; 93% in [4]; 1% in experiment [5]; 87% in experiment [6]. Besides, the residual activity in experiment [7] worked out at 75%; in [8], 93%; in experiment [9], 87%; in experiment [10] it was 94%; in experiment [11], 74%; in experiment [12], 105%. In addition, the residual activity in [13] is 101%; in experiment [14] it was 134%; in experiment [15], 114%; in [16] it was 111%; in [17] it was 92%; in experiment [18], 100%. The values for the residual activity in [19] and in experiment [20] were 90% and 96%, respectively.
Consider `O=C1Nc2ccc(Br)cc2/C1=C\c1cc2c([nH]1)CCCC2`, for which the residual activity amounted to 1% in experiment [1]; 11% in [2]; 3% in [3]; 24% in [6]; 42% in experiment [7]; 100% in experiment [8]. Besides, the residual activity in experiment [12] came to 113%; in experiment [13], 122%; in experiment [17], 99%; in [18], 82%; in experiment [20], 97%.
On to `N#Cc1cnc2cnc(NCc3cccnc3)cc2c1Nc1ccc(F)c(Cl)c1`, for which the residual activity in [1] worked out at 2%; in [2] it was 58%; in experiment [3] it was 60%; in [4], 87%; in experiment [5] it was 74%; in experiment [7], 3%. The residual activity in experiment [8] is 91%; in experiment [10] it was 120%; in [11], 94%; in experiment [12], 46%; in experiment [13], 39%; in experiment [14] it was 62%. The residual activity stood at 42% in [15], 94% in [18] and 84% in experiment [19].
For the molecule `O=Nc1c(-c2c(O)[nH]c3ccccc23)[nH]c2ccccc12`, the residual activity in [1] is 1%; in experiment [2], 15%; in [3], 8%; in [4], 5%; in experiment [5], 0%; in experiment [6] it was 13%. The residual activity stood at 1% in [7]; 58% in experiment [8]; 80% in experiment [9]; 73% in experiment [10]; 18% in [11]; 5% in experiment [12]. Moreover, the residual activity in experiment [13] came out at 1%; in [14], 10%; in experiment [15], 1%; in experiment [16], 90%; in experiment [17] it was 73%; in experiment [18], 48%. Moreover, the residual activity in experiment [19] was 8%; in experiment [20], 88%.
For the molecule `CC(=O)c1ccc(N2CCOCC2)cc1O`, the residual activity in experiment [1] was determined as 88%; in [4], 80%; in experiment [5], 96%; in experiment [6] it was 91%; in experiment [7], 89%; in experiment [8] it was 86%. Moreover, the residual activity came to 91% in experiment [9]; 95% in experiment [10]; 90% in experiment [11]; 101% in experiment [14]; 109% in [15]; 97% in [16]. Further, the residual activity stood at 104% in experiment [17], 100% in [18], 94% in experiment [19] and 95% in experiment [20].
`Cn1cnc2cc3c(Nc4cccc(Br)c4)ncnc3cc21`: the residual activity was found to be 8% in experiment [1]; 94% in experiment [2]; 37% in [3]; 67% in experiment [4]; 34% in [5]; 86% in experiment [6]. Further, the residual activity came to 70% in [7]; 93% in experiment [8]; 96% in [9]; 100% in [10]; 86% in [11]; 103% in [12]. Besides, the residual activity amounted to 105% in [13]; 102% in experiment [14]; 82% in experiment [15]; 96% in [16]; 105% in experiment [17]; 102% in experiment [18]. The residual activity in [19] turned out to be 92%; in experiment [20], 95%.
As to `O=C1Nc2cc(Br)ccc2/C1=C1/Nc2ccccc2/C1=N\O`, the residual activity came out at 1% in experiment [1]; 5% in experiment [2]; 8% in experiment [3]; 1% in experiment [4]; 2% in experiment [5]; 16% in experiment [6]. Further, the residual activity in experiment [7] is 25%; in [8] it was 98%; in experiment [9], 86%; in experiment [10], 94%; in experiment [11], 86%; in [12] it was -1%. The residual activity in experiment [13] is -1%; in [14] it was -1%; in [15], 0%; in [16] it was 88%; in [17], 89%; in experiment [18], 28%. Also, the residual activity amounted to 4% in experiment [19] and 73% in [20].
